# Assay results taken from PubChem BioAssay (EPA / NIEHS).
# Calls of active or inactive are those of the source. How the source made its calls: active means hit-call score of the fitted dose curve at least 0.9, where 1 is the maximum; inactive means score below 0.9.
# Biological target: Hepatocyte nuclear factor 6 (Homo sapiens) (UniProt Q9UBC0)
# Experiment: ATG_HNF6_CIS: Attagene CIS-FACTORIAL HepG2 Assay for human Hepatocyte Nuclear Factor 6 (HNF6) (AID 2282952)
# Conditions: HepG2 Attagene cis-factorial HNF6 reporter transcription; actives raise or lower the signal
# Procedure, shortened: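 Using cis-element reporters in HepG2 liver cells, the assay tracks endogenous factor-driven transcription 24 h post-dosing. Signal comes from 6-FAM-labelled, HpaI-digested RT-PCR fragments, with gain or loss scored against DMSO.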
# Hepatocyte nuclear factor 6 (Homo sapiens), sequence (Q9UBC0 whole entry, looked up): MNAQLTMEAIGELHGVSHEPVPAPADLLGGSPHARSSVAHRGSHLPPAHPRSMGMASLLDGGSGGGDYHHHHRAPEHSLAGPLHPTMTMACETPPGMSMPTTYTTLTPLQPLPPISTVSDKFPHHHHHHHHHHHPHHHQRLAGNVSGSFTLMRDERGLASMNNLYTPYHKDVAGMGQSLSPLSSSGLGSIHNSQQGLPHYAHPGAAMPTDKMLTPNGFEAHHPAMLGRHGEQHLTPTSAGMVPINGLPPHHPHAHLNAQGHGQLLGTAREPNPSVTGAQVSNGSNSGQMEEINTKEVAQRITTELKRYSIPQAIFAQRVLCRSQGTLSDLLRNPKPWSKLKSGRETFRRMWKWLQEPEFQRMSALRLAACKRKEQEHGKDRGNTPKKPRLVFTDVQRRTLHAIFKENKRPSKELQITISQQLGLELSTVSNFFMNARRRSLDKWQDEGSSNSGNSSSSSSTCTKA
row,SMILES,outcome
1,Cn1c(=O)cc(Oc2ccc(F)cc2F)c2cnc(NCC(C)(C)O)nc21,inactive
2,CC(C)CC(C)(O)C#CC(C)(O)CC(C)C (stereo not drawn),inactive
3,CC(C)=CCC/C(C)=C\CO,inactive
4,Cc1ccc(S(=O)(=O)O)cc1C,inactive
5,CC(=O)c1ccc2c(c1)[C@H](NC(=O)c1ccc(F)cc1)[C@@H](O)C(C)(C)O2,inactive
6,C=CCCCCCCCCC(=O)O,inactive
7,O=C(O)c1cccc(Oc2ccccc2)c1,inactive
8,C1N2CN3CN1CN(C2)C3,inactive
9,CC1=CC(=O)CC(C)(C)C1,inactive
10,CNS(=O)(=O)c1cc(C(=O)N2CCC(CCN3C4CCC3CC(n3c(C)nc5ccccc53)C4)(c3cccc(F)c3)CC2)c(Cl)cc1F (stereo not drawn),inactive
11,O=C(O)CCN(C1(C(=O)NO)CCCC1)S(=O)(=O)c1ccc(Oc2ccc(F)cc2)cc1,inactive
12,On1ccccc1=S,inactive
13,CCn1nc(Cc2ccccc2)cc1C1CCN(C[C@H]2C[C@H](N(C)[C@@H](C(=O)O)C(C)C)C[C@@H]2c2cccc(F)c2)CC1,inactive

# Biological target: Heat shock factor protein 1 (Homo sapiens) (UniProt Q00613)
# Sequence (Q00613 whole entry, looked up): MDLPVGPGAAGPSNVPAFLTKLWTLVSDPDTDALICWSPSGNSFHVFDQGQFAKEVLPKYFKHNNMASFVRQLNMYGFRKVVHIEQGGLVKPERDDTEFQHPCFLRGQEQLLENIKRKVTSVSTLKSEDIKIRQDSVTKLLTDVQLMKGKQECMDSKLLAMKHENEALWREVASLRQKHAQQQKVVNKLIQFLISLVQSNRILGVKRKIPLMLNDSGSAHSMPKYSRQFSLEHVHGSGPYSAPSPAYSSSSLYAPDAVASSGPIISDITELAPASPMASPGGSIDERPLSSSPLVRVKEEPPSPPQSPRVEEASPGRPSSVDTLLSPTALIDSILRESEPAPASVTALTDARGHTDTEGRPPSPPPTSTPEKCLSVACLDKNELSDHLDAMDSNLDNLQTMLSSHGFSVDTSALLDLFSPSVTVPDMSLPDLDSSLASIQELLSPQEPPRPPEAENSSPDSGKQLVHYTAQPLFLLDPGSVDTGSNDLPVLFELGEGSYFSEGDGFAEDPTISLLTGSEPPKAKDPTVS
# Experiment: ATG_HSE_CIS: Attagene CIS-FACTORIAL HepG2 Assay for human Heat Shock Transcription Factor 1 (HSE) (AID 2282953)
# Conditions: HepG2 HSE cis-reporter, Attagene RNA transcription; actives raise or lower the signal
# Procedure, shortened: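 HepG2 cells transiently transfected with multiple reporter transcription units under cis-regulatory promoter control, measuring endogenous transcription factor activity. After 24 h chemical exposure, reporter mRNA quantified by RT-PCR, fluorescent labelling, HpaI digestion and capillary electrophoresis; bidirectional fit versus DMSO.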
SMILES,outcome,AC50
O=C(O)CC(O)C(=O)O (stereo not drawn),inactive,
CC(C)=CCCC(C)=CC=O,inactive,
C=CC(=C)CCC=C(C)C,inactive,
CC[C@H]1OC(=O)[C@H](C)[C@@H](O[C@H]2C[C@@](C)(OC)[C@@H](O)[C@H](C)O2)[C@H](C)[C@@H](O[C@@H]2O[C@H](C)C[C@H](N(C)C)[C@H]2O)[C@](C)(O)C[C@@H](C)C(=O)[C@H](C)[C@@H](O)[C@]1(C)O,inactive,
O=C1CCC(N2C(=O)c3ccccc3C2=O)C(=O)N1 (stereo not drawn),inactive,
C[C@](N)(Cc1ccc(O)c(O)c1)C(=O)O,inactive,
Nc1cccc(N)c1,inactive,
Cn1c(=O)c2c(ncn2C)n(C)c1=O,inactive,
Nc1nc2ncc(CNc3ccc(C(=O)N[C@@H](CCC(=O)O)C(=O)O)cc3)nc2c(=O)[nH]1,inactive,
CC(=O)OCCC(C)C,inactive,
O=P(OC(CCl)CCl)(OC(CCl)CCl)OC(CCl)CCl,,151 µM (active)
CCCC(=O)OCC,inactive,
COc1cccc(-c2ccc(/C=C\CN3CCCCCC3)cc2Cl)c1,inactive,
O=C(OC[C@H]1O[C@@H](OC(=O)c2cc(O)c(O)c(OC(=O)c3cc(O)c(O)c(O)c3)c2)[C@H](OC(=O)c2cc(O)c(O)c(OC(=O)c3cc(O)c(O)c(O)c3)c2)[C@@H](OC(=O)c2cc(O)c(O)c(OC(=O)c3cc(O)c(O)c(O)c3)c2)[C@@H]1OC(=O)c1cc(O)c(O)c(OC(=O)c2cc(O)c(O)c(O)c2)c1)c1cc(O)c(O)c(OC(=O)c2cc(O)c(O)c(O)c2)c1,inactive,
CCOCCOCCOCCO,inactive,
O=C(O)c1cccc(N(Cc2cccnc2)c2ccc(OC(F)F)c(OC(F)F)c2)c1,inactive,
Cn1c(=O)cc(Oc2ccc(F)cc2F)c2cnc(NCC(C)(C)O)nc21,inactive,
CC(C)CC(C)(O)C#CC(C)(O)CC(C)C (stereo not drawn),inactive,
Cc1ccc(S(=O)(=O)O)cc1C,inactive,
CC(=O)c1ccc2c(c1)[C@H](NC(=O)c1ccc(F)cc1)[C@@H](O)C(C)(C)O2,inactive,
C=CCCCCCCCCC(=O)O,inactive,
O=C(O)c1cccc(Oc2ccccc2)c1,inactive,
C1N2CN3CN1CN(C2)C3,inactive,
CNS(=O)(=O)c1cc(C(=O)N2CCC(CCN3C4CCC3CC(n3c(C)nc5ccccc53)C4)(c3cccc(F)c3)CC2)c(Cl)cc1F (stereo not drawn),inactive,
O=C(O)CCN(C1(C(=O)NO)CCCC1)S(=O)(=O)c1ccc(Oc2ccc(F)cc2)cc1,inactive,
On1ccccc1=S,,26 µM (active)
CCn1nc(Cc2ccccc2)cc1C1CCN(C[C@H]2C[C@H](N(C)[C@@H](C(=O)O)C(C)C)C[C@@H]2c2cccc(F)c2)CC1,inactive,

# System: not listed separately
# Experiment: ATG_MRE_CIS: Attagene CIS-FACTORIAL HepG2 Assay for human Metal Responsive Element (MRE) (AID 2282954)
# Conditions: HepG2 MRE cis-reporter transcription, Attagene multiplex; actives raise or lower the signal
# Procedure, shortened: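 Cells were transfected with cis-promoter reporter transcription units, then dosed for 24 h. RNA was reverse-transcribed, amplified, fluorescently labelled and resolved by capillary electrophoresis, and activity was fitted in both directions relative to DMSO.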
SMILES,AC50,outcome
CC(C)=CCCC(C)=CC=O,100 µM (active),
C=CC(=C)CCC=C(C)C,,inactive
CC[C@H]1OC(=O)[C@H](C)[C@@H](O[C@H]2C[C@@](C)(OC)[C@@H](O)[C@H](C)O2)[C@H](C)[C@@H](O[C@@H]2O[C@H](C)C[C@H](N(C)C)[C@H]2O)[C@](C)(O)C[C@@H](C)C(=O)[C@H](C)[C@@H](O)[C@]1(C)O,,inactive
O=C1CCC(N2C(=O)c3ccccc3C2=O)C(=O)N1 (stereo not drawn),,inactive
Nc1cccc(N)c1,,inactive
Cn1c(=O)c2c(ncn2C)n(C)c1=O,,inactive
Nc1nc2ncc(CNc3ccc(C(=O)N[C@@H](CCC(=O)O)C(=O)O)cc3)nc2c(=O)[nH]1,,inactive
O=P(OC(CCl)CCl)(OC(CCl)CCl)OC(CCl)CCl,107 µM (active),
CCCC(=O)OCC,,inactive
O=C(O)c1cccc(N(Cc2cccnc2)c2ccc(OC(F)F)c(OC(F)F)c2)c1,,inactive
CC(C)=CCC/C(C)=C\CO,,inactive
Cc1ccc(S(=O)(=O)O)cc1C,,inactive
O=C(O)c1cccc(Oc2ccccc2)c1,,inactive
C1N2CN3CN1CN(C2)C3,,inactive
CC1=CC(=O)CC(C)(C)C1,,inactive
CNS(=O)(=O)c1cc(C(=O)N2CCC(CCN3C4CCC3CC(n3c(C)nc5ccccc53)C4)(c3cccc(F)c3)CC2)c(Cl)cc1F (stereo not drawn),,inactive
O=C(O)CCN(C1(C(=O)NO)CCCC1)S(=O)(=O)c1ccc(Oc2ccc(F)cc2)cc1,,inactive
CCn1nc(Cc2ccccc2)cc1C1CCN(C[C@H]2C[C@H](N(C)[C@@H](C(=O)O)C(C)C)C[C@@H]2c2cccc(F)c2)CC1,,inactive
